Data: PubChem BioAssay (NCI)
Compounds without any hit were thinned out: in the full panel of roughly 83,000, 20% have a hit.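 Note: values are percent growth. 100 is the growth of untreated cells, values between 100 and 0 indicate rising inhibition; between -100 and 0 indicates cell death.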 Values without a mark were called inactive. Active and inactive are the calls of the source. How the source made its calls: active means growth percent below 10; inactive means the rest.

How the values were obtained:
Experiment in all cases: NCI-60 one-dose screen, 48 h (100 = growth as untreated, 0 = no growth, -100 = all killed)
DU-145 prostate = conditions: 10 µM unless noted
K-562 leukemia = conditions: 10 µM unless noted
MALME-3M melanoma = conditions: 10 µM unless noted
RXF 393 renal = conditions: 10 µM unless noted
SF-295 CNS = conditions: 10 µM unless noted
UACC-257 melanoma = conditions: 10 µM unless noted
M14 melanoma = conditions: 10 µM unless noted
SK-MEL-5 melanoma = conditions: 10 µM unless noted
UACC-62 melanoma = conditions: 10 µM unless noted
LOX IMVI melanoma = conditions: 10 µM unless noted
SK-MEL-2 melanoma = conditions: 10 µM unless noted
A498 renal = conditions: 10 µM unless noted
HL-60(TB) leukemia = conditions: 10 µM unless noted
CCRF-CEM leukemia = conditions: 10 µM unless noted
SR leukemia = conditions: 10 µM
OVCAR-4 ovarian = conditions: 10 µM unless noted
IGROV1 ovarian = conditions: 10 µM
OVCAR-3 ovarian = conditions: 10 µM unless noted
BT-549 breast = conditions: 10 µM
HCC-2998 colon = conditions: 10 µM unless noted

SMILES	growth (DU-145 prostate)	growth (K-562 leukemia)	growth (MALME-3M melanoma)	growth (RXF 393 renal)	growth (SF-295 CNS)	growth (UACC-257 melanoma)	growth (M14 melanoma)	growth (SK-MEL-5 melanoma)	growth (UACC-62 melanoma)	growth (LOX IMVI melanoma)	growth (SK-MEL-2 melanoma)	growth (A498 renal)	growth (HL-60(TB) leukemia)	growth (CCRF-CEM leukemia)	growth (SR leukemia)	growth (OVCAR-4 ovarian)	growth (IGROV1 ovarian)	growth (OVCAR-3 ovarian)	growth (BT-549 breast)	growth (HCC-2998 colon)
[O]=[Sn]([CH]1CCCCC1)[CH]1CCCCC1	-98% (active)	-8.85% (active)	-72.2% (active)	-99% (active)	-85.6% (active)	-88.3% (active)	-88.6% (active)	-98.5% (active)	-93.3% (active)	-89.6% (active)	-63.2% (active)	-98% (active)	7.49% (active)	-42.2% (active)	14.8%	-98.7% (active)	-90.9% (active)	-98% (active)	-99.3% (active)	-98.6% (active)
CO[C@@H]1[C@H](OC(=O)NC(=O)CCl)CC[C@]2(CO2)[C@H]1[C@@]1(C)O[C@@H]1CC=C(C)C	59.8%	47.2%	57.7%	68.2%	75.1%	44.3%	62%	55.4%	63.5%	22.8%	82.3%	103%	49.1%	31.8%	21.5%	47.8%	-10.6% (active)	–	61.2%	80.9%
Cc1cc(C)nc(C)c1.[Cl][Hg][Cl]	102%	83.6%	92.8%	124%	94.9%	93.8%	97.3%	106%	95%	80.2%	98.7%	120%	93.7%	78.3%	–	103%	106%	108%	100%	114%
CCOC(=O)c1cnc(SCc2ccc(Cl)c(Cl)c2)nc1N1CC1	66.7%	21.4%	68.6%	66.6%	39.1%	79%	41.8%	72.6%	–	23.7%	66.2%	44.3%	56.8%	38%	24.1%	53.6%	33.7%	54.6%	52.6%	51.9%
Cc1ccccc1O	120%	119%	115%	102%	135%	106%	101%	106%	107%	91.5%	109%	129%	110%	103%	128%	101%	102%	130%	102%	99.4%
S=P(N1CCCCCC1)(N1CC1)N1CC1	112%	97%	90.3%	124%	117%	106%	–	107%	98.3%	103%	97.9%	107%	84.3%	94.4%	82.6%	117%	90.1%	112%	102%	93.8%
O=C(/C=C/c1ccccc1)N[C@@H](CO)Cc1cnc[nH]1	114%	107%	110%	118%	98.9%	–	105%	103%	110%	97.2%	102%	115%	98.8%	–	93.6%	96.8%	92.9%	112%	103%	112%
CCOCC1(CCc2ccccc2)C(=O)NC(=S)NC1=O	109%	105%	138%	117%	111%	94.5%	105%	111%	104%	94.9%	103%	96.9%	99.4%	100%	92.7%	120%	107%	117%	105%	–
